Results taken from PubChem BioAssay (NCI).
About 83,000 compounds went through this panel and 20% of them were active in at least one assay; those are over-represented in the sample as a whole.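 Note: values are percent growth. 100 is the growth of untreated cells, values between 100 and 0 indicate rising inhibition; between -100 and 0 indicates cell death.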 The source made the active and inactive calls. The calls were made as follows: active = growth percent below 10; inactive = the rest.

How the values were obtained:
Assay in all cases: NCI-60 one-dose screen, 48 h (100 = growth as untreated, 0 = no growth, -100 = all killed)
[1] = tested on: HCT-15 colon; details: 10 µM unless noted
[2] = tested on: HT29 colon; details: 10 µM unless noted
[3] = tested on: SNB-75 CNS; details: 10 µM unless noted
[4] = tested on: SNB-19 CNS; details: 10 µM unless noted
[5] = tested on: U251 CNS; details: 10 µM unless noted
[6] = tested on: PC-3 prostate; details: 10 µM unless noted
[7] = tested on: SK-MEL-5 melanoma; details: 10 µM unless noted
[8] = tested on: UACC-62 melanoma; details: 10 µM unless noted
[9] = tested on: LOX IMVI melanoma; details: 10 µM unless noted
[10] = tested on: SK-MEL-28 melanoma; details: 10 µM unless noted
[11] = tested on: SK-MEL-2 melanoma; details: 10 µM unless noted
[12] = tested on: EKVX NSCLC; details: 10 µM unless noted
[13] = tested on: SN12C renal; details: 10 µM unless noted
[14] = tested on: UO-31 renal; details: 10 µM unless noted
[15] = tested on: TK-10 renal; details: 10 µM unless noted
[16] = tested on: ACHN renal; details: 10 µM unless noted
[17] = tested on: CAKI-1 renal; details: 10 µM
[18] = tested on: A498 renal; details: 10 µM unless noted
[19] = tested on: CCRF-CEM leukemia; details: 10 µM unless noted
[20] = tested on: MOLT-4 leukemia; details: 10 µM unless noted

Measured: growth

COc1cc(C2CC(c3ccc(Nc4nc(NCCO)nc(Nc5ccc(Cl)cc5)n4)cc3)=Nc3c(N)nc(N)nc3N2)cc(OC)c1OC (centres undefined)
inactive: [1] 54.2% | [2] 60.9% | [3] 91.4% | [4] 47.1% | [5] 38.7% | [6] 41.9% | [7] 53.4% | [8] 77.6% | [9] 53.1% | [10] 96.4% | [11] 75.9% | [12] 109% | [13] 49.9% | [14] 85.1% | [15] 95.8% | [16] 79.3% | [17] 53.8% | [18] 99.8% | [19] 23.8% | [20] 19.9%

CCOC(=O)c1nn(-c2ccc(C)cc2)c(=O)c2c(N)c(C#N)c(-c3ccc(OC)cc3)cc12
inactive: [1] 99.2% | [2] 99.4% | [3] 67.3% | [4] 91.3% | [5] 103% | [6] 94.8% | [7] 99.9% | [8] 94.9% | [9] 95.5% | [10] 100% | [11] 95.1% | [12] 84.7% | [13] 85.6% | [14] 80.5% | [15] 125% | [16] 93.6% | [17] 92% | [18] 118% | [19] 103% | [20] 114%

O=C(NNc1nc2cc(F)c(F)cc2n2cccc12)c1cccnn1
inactive: [1] 29.1% | [2] 29.5% | [3] 33.7% | [4] 22.6% | [5] 14.8% | [6] 33.7% | [8] 10.5% | [10] 27.3% | [11] 19.3% | [13] 15.8% | [14] 13.3% | [15] 39.5% | [16] 10.2% | [17] 11.8% | [18] 14.2%
active: [7] -36.8% | [9] 3.83% | [12] 7.06% | [19] 7.8% | [20] 7.86%

COc1ccc(NC(=O)Cn2cc(CN3C(=O)c4ccc([N+](=O)[O-])cc4C3=O)nn2)cc1
inactive: [1] 98.2% | [2] 109% | [3] 73.9% | [4] 93.6% | [5] 100% | [6] 98.6% | [7] 102% | [8] 91.3% | [9] 97.7% | [10] 110% | [11] 112% | [12] 105% | [13] 99.7% | [14] 88.1% | [15] 103% | [16] 104% | [17] 87.7% | [18] 88.2% | [19] 109% | [20] 101%

CC(C)=CCC[C@](C)(O)[C@H]1CC[C@]2(C)[C@@H]1CC[C@@H]1[C@@]3(C)CCC(NC(=O)c4ccccc4C(=O)O)C(C)(C)[C@@H]3CC[C@]12C (some centres undefined)
inactive: [1] 87.7% | [2] 75.5% | [3] 90.2% | [4] 86.3% | [5] 88.6% | [6] 81.5% | [7] 55.4% | [8] 28.7% | [9] 84.3% | [10] 34.3% | [11] 39.8% | [12] 101% | [13] 92.9% | [14] 85.2% | [15] 106% | [16] 73.5% | [17] 66.4% | [18] 103% | [19] 95.9% | [20] 97.5%

O=C(Nc1ccc(-c2nc(-c3cccc(O)c3)c(-c3ccnc(Br)c3)[nH]2)cc1)c1ccccc1
active: [1] 7.12% | [3] -2.13% | [6] 6.14% | [7] -67% | [9] 3.27% | [14] 1.13% | [18] -11.4% | [19] 3.66% | [20] -15.8%
inactive: [2] 12.2% | [4] 23.3% | [5] 20.8% | [8] 22.1% | [10] 34.2% | [11] 10.3% | [12] 26.7% | [13] 35% | [15] 49% | [16] 16.5% | [17] 11.3%

O=C(CSc1nnc(-c2cccs2)n1-c1ccccc1)Nc1ccc(F)cc1
inactive: [1] 93.6% | [2] 101% | [3] 104% | [4] 91% | [5] 99.5% | [6] 99% | [7] 97.6% | [8] 67.9% | [9] 97.9% | [10] 104% | [11] 110% | [12] 90.9% | [13] 95.5% | [14] 59.1% | [15] 108% | [16] 90.9% | [17] 87.3% | [18] 84.7% | [20] 85.6%

Cc1ccc(NC(=O)c2cccc(CN3CCN(C)CC3)c2)cc1Oc1ccc(-c2[nH]nc3ncnc(N)c23)cc1
active: [2] 5.69% | [20] 0.353%
inactive: [1] 86.1% | [3] 66.8% | [4] 81.9% | [5] 64.6% | [6] 72.9% | [7] 76.7% | [8] 73% | [9] 29.9% | [10] 72.9% | [11] 73.8% | [12] 97.5% | [13] 80% | [14] 93.3% | [15] 93.5% | [16] 92.6% | [17] 59.3% | [18] 89.2% | [19] 47%

CCN(CC)c1ccc2cc(C(=O)NCCOCCOCCOCCn3cc(CCC(=O)Nc4ccc(C(=O)c5ccc(NC(=O)OC(C)(C)C)cc5)cc4)nn3)c(=O)oc2c1
active: [7] -17.2%
inactive: [1] 72.7% | [2] 77.9% | [3] 94.6% | [4] 75.7% | [5] 69.8% | [6] 39.4% | [8] 32.1% | [9] 26.7% | [10] 82.6% | [11] 67.6% | [12] 73.5% | [13] 68.7% | [14] 62.5% | [15] 95.6% | [16] 84.1% | [17] 25.7% | [18] 84.8% | [19] 19% | [20] 21.4%

CC1(C)CC[C@]2(C(=O)N3CCCNCC3)CC[C@]3(C)C(=CC[C@@H]4[C@@]5(C)CCC(=O)C(C)(C)[C@@H]5CC[C@]43C)[C@H]2C1
inactive: [1] 103% | [2] 102% | [3] 124% | [4] 98% | [5] 100% | [6] 88.2% | [7] 102% | [8] 89.6% | [9] 97.2% | [10] 104% | [11] 108% | [12] 103% | [13] 98.7% | [14] 95.3% | [15] 97.1% | [16] 105% | [17] 89% | [18] 109% | [19] 90.6% | [20] 106%

N#C/C(=C\c1ccc2ccccc2c1)C(=O)Nc1sc2c(c1C#N)CCC2
inactive: [1] 99% | [2] 121% | [3] 102% | [4] 98.9% | [5] 99% | [6] 98.1% | [7] 98% | [8] 90.3% | [9] 95.6% | [10] 113% | [11] 100% | [12] 94.8% | [13] 95.5% | [14] 78.2% | [15] 108% | [16] 104% | [17] 88.2% | [18] 93.9% | [19] 103% | [20] 101%

CN1C(=O)N(C)C2Nn3c(s/c(=C\c4ccccn4)c3=O)=NC21 (centres undefined)
inactive: [1] 99.9% | [2] 110% | [3] 105% | [4] 100% | [5] 105% | [6] 99.1% | [7] 102% | [8] 90.6% | [9] 99.6% | [10] 104% | [11] 102% | [12] 99.7% | [13] 104% | [14] 88.1% | [15] 111% | [16] 100% | [17] 97.1% | [18] 105% | [19] 102% | [20] 110%

C#C[C@]1(O)CC[C@H]2[C@@H]3CC=C4c5sc(C6CCOCC6)nc5CC[C@]4(C)[C@H]3CC[C@@]21C
inactive: [1] 36.1% | [2] 44.2% | [3] 78.9% | [4] 86.1% | [5] 57.6% | [6] 63.2% | [7] 85.2% | [8] 64.7% | [9] 65.8% | [10] 56.5% | [11] 94.6% | [12] 84.2% | [13] 82.9% | [14] 83.9% | [15] 113% | [16] 88.2% | [17] 84.5% | [18] 96.9% | [19] 52.3% | [20] 38.3%

C#Cc1ccc(NC(=O)c2ccc(/C=C/C(=O)c3nccn3C)cc2)c(F)c1
inactive: [2] 15.8% | [3] 17.7% | [4] 23% | [6] 29.9% | [7] 60.5% | [8] 29.9% | [10] 84% | [11] 103% | [12] 36% | [13] 16.3% | [14] 41.8% | [15] 89.4% | [16] 37.7% | [17] 37.3% | [18] 78.7% | [20] 16.2%
active: [1] 7.76% | [5] 5.03% | [9] -60.8% | [19] 7.54%

C#C[C@]1(O)CC[C@H]2[C@@H]3CC=C4c5sc(-c6ccccn6)nc5CC[C@]4(C)[C@H]3CC[C@@]21C
inactive: [1] 68.9% | [2] 68.2% | [3] 37.4% | [4] 72.4% | [5] 51.1% | [6] 51.9% | [7] 91% | [8] 67.6% | [9] 62.9% | [10] 44.3% | [11] 70.7% | [12] 77.7% | [13] 87.2% | [14] 35.8% | [15] 104% | [16] 75.8% | [17] 87.7% | [18] 70.6% | [19] 37.5% | [20] 21.7%
